# Experimental data: PubChem BioAssay AID1159580 (chemical genetic matrix, 2015)
# “And” between values parts separate entries of the source, which are not always exact repeats. Equal entries are not always repeated. Hit rate of the full screen: of about 5,500 compounds, about 2,000 (36%) were called active. Another 18% or so got no clear call; they are omitted. Some of the results follow. Values without a mark were called inactive. Cut-off read from the data, not from the text of the source: active = normalized growth mostly below about 0.91 (no sharp cut-off); inconclusive = no clear call, values can overlap the other calls; inactive = mostly above about 0.92.
# Assay: chemical genetic growth profiling, strain panel (AID 1159580);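 note: tested at 20 µM; growth read once vehicle control cultures reached saturation at 30 °C; 1 = growth at the plate median or of vehicle wells; lower values mean less growth of the strain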
# Details: S. cerevisiae deletion strains, growth OD
smiles,measurement,setting,value
COc1c(O)cc2c(-c3ccccc3)cc(=O)oc2c1OC,normalized growth,"locus YAL021C, strain ccr4, stronger effect = lower value",0.994
same,normalized growth,"locus YAL026C, strain drs2, stronger effect = lower value",1.01
same,normalized growth,"locus YAL030W, strain snc1, stronger effect = lower value",0.992
same,normalized growth,"locus YBL061C, strain skt5, stronger effect = lower value",1.01
same,normalized growth,"locus YBR009C, strain hhf1, stronger effect = lower value",0.994
same,normalized growth,"locus YBR021W, strain FUR4, stronger effect = lower value",0.982
same,normalized growth,"locus YBR023C, strain chs3, stronger effect = lower value",0.994
same,normalized growth,"locus YBR171W, strain sec66, stronger effect = lower value",1.01
same,normalized growth,"locus YBR229C, strain ROT2, stronger effect = lower value",0.995
same,normalized growth,"locus YBR231C, strain swc5, stronger effect = lower value",1
same,normalized growth,"locus YBR279W, strain paf1, stronger effect = lower value",0.995
same,normalized growth,"locus YCL011C, strain gbp2, stronger effect = lower value",0.995
same,normalized growth,"locus YCL016C, strain dcc1, stronger effect = lower value",0.993
same,normalized growth,"locus YCL029C, strain bik1, stronger effect = lower value",0.964
same,normalized growth,"locus YCL061C, strain MRC1, stronger effect = lower value",0.994
same,normalized growth,"locus YCL069W, strain vba3, stronger effect = lower value",1.01
same,normalized growth,"locus YCR088W, strain abp1, stronger effect = lower value",0.995
same,normalized growth,"locus YDL005C, strain med2, stronger effect = lower value",0.99
same,normalized growth,"locus YDL035C, strain GPR1, stronger effect = lower value",1.05
same,normalized growth,"locus YDL040C, strain nat1, stronger effect = lower value",0.997
same,normalized growth,"locus YDL074C, strain BRE1, stronger effect = lower value",1.01
same,normalized growth,"locus YDL101C, strain DUN1, stronger effect = lower value",0.99
same,normalized growth,"locus YDL134C, strain PPH21, stronger effect = lower value",1.03
same,normalized growth,"locus YDL185W, strain tfp1, stronger effect = lower value",0.95
same,normalized growth,"locus YDL192W, strain arf1, stronger effect = lower value",0.988
same,normalized growth,"locus YDR001C, strain nth1, stronger effect = lower value",0.987
same,normalized growth,"locus YDR069C, strain doa4, stronger effect = lower value",1.02
same,normalized growth,"locus YDR101C, strain arx1, stronger effect = lower value",1.01
same,normalized growth,"locus YDR137W, strain rgp1, stronger effect = lower value",0.889
same,normalized growth,"locus YDR159W, strain sac3, stronger effect = lower value",0.999
same,normalized growth,"locus YDR162C, strain NBP2, stronger effect = lower value",1.01
same,normalized growth,"locus YDR195W, strain ref2",0.989
same,normalized growth,"locus YDR297W, strain sur2, stronger effect = lower value",1.02
same,normalized growth,"locus YDR318W, strain mcm21, stronger effect = lower value",0.973
same,normalized growth,"locus YDR334W, strain swr1, stronger effect = lower value",1
same,normalized growth,"locus YDR335W, strain msn5, stronger effect = lower value",0.995
same,normalized growth,"locus YDR388W, stronger effect = lower value",0.984
same,normalized growth,"locus YDR392W, strain spt3, stronger effect = lower value",0.848
same,normalized growth,"locus YDR502C, strain sam2, stronger effect = lower value",0.955
same,normalized growth,"locus YEL003W, strain gim4, stronger effect = lower value",1.02
same,normalized growth,"locus YEL037C, strain rad23, stronger effect = lower value",1
same,normalized growth,"locus YEL061C, strain CIN8 (second series), stronger effect = lower value",0.995
same,normalized growth,"locus YER015W, strain faa2, stronger effect = lower value",0.997
same,normalized growth,"locus YER016W, strain bim1, stronger effect = lower value",1
same,normalized growth,"locus YER110C, stronger effect = lower value",0.968
same,normalized growth,"locus YER111C, strain swi4, stronger effect = lower value",0.997
same,normalized growth,"locus YER155C, strain BEM2 (second series), stronger effect = lower value",1.02
same,normalized growth,"locus YER155C, strain BEM2, stronger effect = lower value",0.989
same,normalized growth,"locus YER167W, strain BCK2, stronger effect = lower value",0.988
same,normalized growth,"locus YFR010W, strain ubp6, stronger effect = lower value",1.02
same,normalized growth,"locus YGL078C, strain dbp3, stronger effect = lower value",1
same,normalized growth,"locus YGL086W, strain mad1, stronger effect = lower value",0.996
same,normalized growth,"locus YGL167C, strain pmr1, stronger effect = lower value",0.971
same,normalized growth,"locus YGL173C, strain kem1, stronger effect = lower value",1.01
same,normalized growth,"locus YGL227W, strain vid30, stronger effect = lower value",0.996
same,normalized growth,"locus YGL240W, strain doc1, stronger effect = lower value",1.02
same,normalized growth,"locus YGL248W, strain PDE1, stronger effect = lower value",1.02
same,normalized growth,"locus YGL253W, strain hxk2, stronger effect = lower value",1.02
same,normalized growth,"locus YGR135W, strain pre9, stronger effect = lower value",0.954
same,normalized growth,"locus YGR252W, strain gcn5, stronger effect = lower value",1.06
same,normalized growth,"locus YHR013C, strain ard1, stronger effect = lower value",0.978
same,normalized growth,"locus YHR027C, strain rpn1, stronger effect = lower value",0.987
same,normalized growth,"locus YHR030C, strain SLT2, stronger effect = lower value",0.993 and 1.06
same,normalized growth,"locus YHR079C, strain IRE1 (second series), stronger effect = lower value",0.959
same,normalized growth,"locus YHR079C, strain IRE1, stronger effect = lower value",1.05
same,normalized growth,"locus YHR094C, strain hxt1, stronger effect = lower value",0.983
same,normalized growth,"locus YHR129C, strain ARP1, stronger effect = lower value",1.01
same,normalized growth,"locus YHR142W, strain chs7, stronger effect = lower value",0.965
same,normalized growth,"locus YHR200W, strain rpn10, stronger effect = lower value",0.986
same,normalized growth,"locus YIL066C, strain RNR3, stronger effect = lower value",1
same,normalized growth,"locus YIL073C, strain SPO22, stronger effect = lower value",0.905
same,normalized growth,"locus YIL125W, strain kgd1, stronger effect = lower value",0.992
same,normalized growth,"locus YIR030C, strain dcg1, stronger effect = lower value",0.957
same,normalized growth,"locus YJL092W, strain hpr5, stronger effect = lower value",0.991
same,normalized growth,"locus YJL095W, strain BCK1 (second series), stronger effect = lower value",0.999
same,normalized growth,"locus YJL095W, strain BCK1, stronger effect = lower value",1.11 and 1.04
same,normalized growth,"locus YJL115W, strain asf1, stronger effect = lower value",0.995
same,normalized growth,"locus YJL129C, strain trk1, stronger effect = lower value",0.948
same,normalized growth,"locus YJL134W, strain LCB3, stronger effect = lower value",0.993
same,normalized growth,"locus YJL154C, strain vps35, stronger effect = lower value",0.985
same,normalized growth,"locus YJL164C, strain tpk1, stronger effect = lower value",0.974
same,normalized growth,"locus YJL166W, strain qcr8, stronger effect = lower value",0.999
same,normalized growth,"locus YJL168C, strain set2, stronger effect = lower value",0.965
same,normalized growth,"locus YJL187C, strain SWE1 (second series), stronger effect = lower value",1
same,normalized growth,"locus YJL187C, strain SWE1, stronger effect = lower value",0.989
same,normalized growth,"locus YJR043C, strain POL32, stronger effect = lower value",1.04
same,normalized growth,"locus YJR066W, strain TOR1, stronger effect = lower value",0.984
same,normalized growth,"locus YKL009W, strain mrt4, stronger effect = lower value",0.996
same,normalized growth,"locus YKL068W, stronger effect = lower value",0.985
same,normalized growth,"locus YKL085W, strain MDH1 (second series), stronger effect = lower value",0.973
same,normalized growth,"locus YKL085W, strain MDH1, stronger effect = lower value",0.973
same,normalized growth,"locus YKL160W, strain elf1, stronger effect = lower value",0.983
same,normalized growth,"locus YKL190W, strain CNB1, stronger effect = lower value",0.99
same,normalized growth,"locus YKR001C, strain vps1, stronger effect = lower value",0.946
same,normalized growth,"locus YKR026C, strain gcn3, stronger effect = lower value",1
same,normalized growth,"locus YKR091W, strain srl3, stronger effect = lower value",0.995
same,normalized growth,"locus YLL001W, strain dnm1, stronger effect = lower value",0.962
same,normalized growth,"locus YLL026W, stronger effect = lower value",1
same,normalized growth,"locus YLL041C, strain sdh2, stronger effect = lower value",0.998
same,normalized growth,"locus YLR027C, strain aat2, stronger effect = lower value",1
same,normalized growth,"locus YLR039C, strain RIC1, stronger effect = lower value",0.979
same,normalized growth,"locus YLR058C, strain SHM2, stronger effect = lower value",1.01
same,normalized growth,"locus YLR102C, strain apc9, stronger effect = lower value",0.983
same,normalized growth,"locus YLR113W, strain HOG1, stronger effect = lower value",1.03
same,normalized growth,"locus YLR221C, strain rsa3, stronger effect = lower value",1.04
same,normalized growth,"locus YLR258W, strain gsy2, stronger effect = lower value",1.01
same,normalized growth,"locus YLR262C, strain YPT6 (second series), stronger effect = lower value",0.878
same,normalized growth,"locus YLR268W, strain sec22, stronger effect = lower value",0.975
same,normalized growth,"locus YLR320W, strain mms22, stronger effect = lower value",1.02
same,normalized growth,"locus YLR330W, strain CHS5, stronger effect = lower value",0.985
same,normalized growth,"locus YLR342W, strain FKS1, stronger effect = lower value",1
same,normalized growth,"locus YLR357W, strain rsc2, stronger effect = lower value",0.95
same,normalized growth,"locus YLR370C, strain arc18, stronger effect = lower value",0.99
same,normalized growth,"locus YLR371W, strain rom2, stronger effect = lower value",0.97
same,normalized growth,"locus YLR384C, strain iki3, stronger effect = lower value",0.988
same,normalized growth,"locus YLR418C, strain cdc73, stronger effect = lower value",0.948
same,normalized growth,"locus YML016C, strain PPZ1, stronger effect = lower value",1
same,normalized growth,"locus YML032C, strain rad52, stronger effect = lower value",0.995
same,normalized growth,"locus YML120C, strain ndi1, stronger effect = lower value",0.966
same,normalized growth,"locus YML124C, strain tub3, stronger effect = lower value",0.971
same,normalized growth,"locus YMR058W, strain fet3, stronger effect = lower value",1.01
same,normalized growth,"locus YMR078C, strain ctf18, stronger effect = lower value",0.961
same,normalized growth,"locus YMR125W, strain sto1, stronger effect = lower value",0.973
same,normalized growth,"locus YMR129W, stronger effect = lower value",0.995
same,normalized growth,"locus YMR205C, strain PFK2, stronger effect = lower value",0.936
same,normalized growth,"locus YMR223W, strain ubp8, stronger effect = lower value",0.978
same,normalized growth,"locus YMR231W, strain pep5, stronger effect = lower value",0.995
same,normalized growth,"locus YMR263W, strain SAP30, stronger effect = lower value",0.989
same,normalized growth,"locus YMR307W, strain GAS1, stronger effect = lower value",1.67 [resistant] (active)
same,normalized growth,"locus YNL067W, strain RPL9B, stronger effect = lower value",1.01
same,normalized growth,"locus YNL071W, strain lat1, stronger effect = lower value",0.993
same,normalized growth,"locus YNL128W, strain TEP1, stronger effect = lower value",1
same,normalized growth,"locus YNL153C, strain GIM3, stronger effect = lower value",1
same,normalized growth,"locus YNL183C, strain NPR1, stronger effect = lower value",0.994
same,normalized growth,"locus YNL209W, strain ssb2, stronger effect = lower value",0.991
same,normalized growth,"locus YNL233W, strain BNI4, stronger effect = lower value",1.01
same,normalized growth,"locus YNL248C, strain rpa49, stronger effect = lower value",1.03
same,normalized growth,"locus YNL250W, strain rad50, stronger effect = lower value",0.915
same,normalized growth,"locus YNL271C, strain bni1, stronger effect = lower value",0.973
same,normalized growth,"locus YNL298W, strain CLA4, stronger effect = lower value",1.01
same,normalized growth,"locus YNL307C, strain MCK1, stronger effect = lower value",0.95
same,normalized growth,"locus YNL322C, strain KRE1 (second series), stronger effect = lower value",0.982
same,normalized growth,"locus YNR049C, strain mso1, stronger effect = lower value",1.01
same,normalized growth,"locus YNR052C, strain pop2, stronger effect = lower value",0.99
same,normalized growth,"locus YOL012C, strain htz1",1.04
same,normalized growth,"locus YOL147C, strain pex11, stronger effect = lower value",0.968
same,normalized growth,"locus YOR001W, strain rrp6, stronger effect = lower value",1.02
same,normalized growth,"locus YOR061W, strain CKA2, stronger effect = lower value",1
same,normalized growth,"locus YOR069W, strain VPS5, stronger effect = lower value",0.994
same,normalized growth,"locus YOR070C, strain gyp1, stronger effect = lower value",0.999
same,normalized growth,"locus YOR080W, strain dia2, stronger effect = lower value",1.02
same,normalized growth,"locus YOR083W, strain WHI5, stronger effect = lower value",0.984
same,normalized growth,"locus YOR106W, strain vam3, stronger effect = lower value",0.967
same,normalized growth,"locus YOR136W, strain idh2, stronger effect = lower value",0.977
same,normalized growth,"locus YOR144C, strain elg1, stronger effect = lower value",0.989
same,normalized growth,"locus YOR184W, strain ser1, stronger effect = lower value",1.03
same,normalized growth,"locus YOR231W, strain MKK1, stronger effect = lower value",1.06
same,normalized growth,"locus YOR265W, strain rbl2, stronger effect = lower value",0.987
same,normalized growth,"locus YOR270C, strain vph1, stronger effect = lower value",1.01
same,normalized growth,"locus YOR290C, strain snf2, stronger effect = lower value",0.967
same,normalized growth,"locus YOR316C, strain cot1, stronger effect = lower value",0.962
same,normalized growth,"locus YPL051W, strain arl3, stronger effect = lower value",1.02
same,normalized growth,"locus YPL055C, strain LGE1, stronger effect = lower value",1.06
same,normalized growth,"locus YPL078C, strain atp4, stronger effect = lower value",0.969
same,normalized growth,"locus YPL106C, strain sse1, stronger effect = lower value",0.983
same,normalized growth,"locus YPL240C, strain hsp82, stronger effect = lower value",1
same,normalized growth,"locus YPL256C, strain CLN2, stronger effect = lower value",1.02
same,normalized growth,"locus YPR119W, strain clb2, stronger effect = lower value",0.947
same,normalized growth,"locus YPR141C, strain kar3, stronger effect = lower value",0.968
same,normalized growth,"locus YPR163C, strain tif3, stronger effect = lower value",0.98
same,normalized growth,"locus YPR167C, strain met16, stronger effect = lower value",0.968
same,normalized growth,"strain wtn01, stronger effect = lower value",0.991
